Laboratory results as given in PubChem BioAssay (Tox21).
Several values for one entry are separate records, joined by “and”; a condition that tells them apart may be missing. Equal values may be shown once. Inconclusive results are not listed. A call without a number means that no potency is given here. Some structures have more than one record in an assay (separate samples or runs), and their calls can disagree. Activity calls are given as the source filed them. Unless noted, calls come from the whole dose curve; as a rule, active = well fitted cell-killing curve with a large enough effect in the repeat runs; inconclusive = weak or mixed curves, or effect the other way; inactive = no such curve, though single readings can be large or run the other way.

molecular target: Retinoic acid receptor RXR-alpha (Homo sapiens) (UniProt P19793); experiment: qHTS assay to identify small molecule agonists of the RXR signaling pathway (AID 1159527; calls by dose curve; note: nearly all actives have a fitted effect of over 35% in size); details: HEK293T RXRa-UAS-bla, beta-lactamase ratio, 16 h; series mostly up to 76.8 µM
Sequence (P19793 whole entry, looked up): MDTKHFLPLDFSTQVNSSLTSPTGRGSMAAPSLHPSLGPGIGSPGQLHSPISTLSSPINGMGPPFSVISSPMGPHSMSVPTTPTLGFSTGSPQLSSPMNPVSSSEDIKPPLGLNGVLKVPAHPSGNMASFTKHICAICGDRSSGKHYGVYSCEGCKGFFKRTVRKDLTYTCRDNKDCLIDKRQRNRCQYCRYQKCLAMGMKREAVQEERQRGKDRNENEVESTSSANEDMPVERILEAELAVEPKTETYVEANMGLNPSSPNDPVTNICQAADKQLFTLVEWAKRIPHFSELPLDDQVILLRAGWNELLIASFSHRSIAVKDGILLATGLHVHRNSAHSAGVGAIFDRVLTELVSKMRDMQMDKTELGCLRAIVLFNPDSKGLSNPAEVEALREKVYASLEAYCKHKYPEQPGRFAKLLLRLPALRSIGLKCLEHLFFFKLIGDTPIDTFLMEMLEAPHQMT
Method in brief: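 qHTS of the Tox21 10K library in GeneBLAzer RXR-alpha HEK 293T cells carrying a beta-lactamase reporter […]; 16 hr treatment, 9-cis retinoic acid as agonist control, FRET read-out.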

Row | Compound | Potency
1 | CCCCc1oc2ccccc2c1C(=O)c1cc(I)c(OCCN(CC)CC)c(I)c1 | inactive
2 | CN(C)CCN(Cc1cccs1)c1ccccn1 | inactive
3 | O=C(/C=C/C=C/c1ccc2c(c1)OCO2)N1CCCCC1 | inactive

tested on: not listed separately; experiment: qHTS assay to identify small molecule agonists of the RXR signaling pathway - cell viability counter screen (AID 1159529); details: RXR-alpha-bla HEK293T viability, CellTiter-Glo, 16 h; series mostly up to 76.8 µM; note: nearly all actives have a fitted effect of over 50% in size; note: potency is the fitted concentration of half-maximal effect
Method in brief: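 Cell viability is measured by CellTiter-Glo luminescence, 30 min at room temperature, in wells already read for beta-lactamase. Engineered HEK 293T cells (RXR-alpha-UAS-bla) are dosed 16 hr at 37 C. Tetraoctyl ammonium bromide serves as positive control.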

Row | Compound | Potency
4 | O=C(c1ccc(OCCN2CCCCC2)cc1)c1c(-c2ccc(O)cc2)sc2cc(O)ccc12 | 27.5 µM (active) and 23.9 µM (active)
5 | CC(=O)O[C@]1(C(C)=O)CC[C@H]2[C@@H]3C=C(Cl)C4=CC(=O)[C@@H]5C[C@@H]5[C@]4(C)[C@H]3CC[C@@]21C | inactive
6 | CCCCc1oc2ccccc2c1C(=O)c1cc(I)c(OCCN(CC)CC)c(I)c1 | 12.4 µM (active) and 16.9 µM (active)
7 | C#C[C@]1(O)CC[C@H]2[C@@H]3CCC4=Cc5oncc5C[C@]4(C)[C@H]3CC[C@@]21C | 21.9 µM (active)
8 | Nc1ncn([C@@H]2O[C@H](CO)[C@@H](O)[C@H]2O)c(=O)n1 | inactive
9 | CCOC(=O)C(C#N)=C(c1ccccc1)c1ccccc1 | inactive
10 | Cc1ccc(C(=O)c2cc(O)c(O)c([N+](=O)[O-])c2)cc1 | inactive
11 | O=C(/C=C/c1ccccc1)OCc1ccccc1 | inactive
12 | Cc1ccc(C)c(O)c1C | inactive
13 | c1cc(N(CC2CO2)CC2CO2)ccc1OCC1CO1 (stereo unspecified) | inactive
14 | COC(C)COC(C)COC(C)CO (stereo unspecified) | inactive
15 | Cc1c(OCC(F)(F)F)ccnc1CS(=O)c1nc2ccccc2[nH]1 (stereo unspecified) | inactive
16 | O=C(c1ccccc1)c1ccc(O)cc1O | 25 µM (active) and inactive
17 | CN(C)C(=N)N=C(N)N | inactive
18 | CC(C)OC(=O)C(C)(C)Oc1ccc(C(=O)c2ccc(Cl)cc2)cc1 | inactive
19 | CNCCCC12CCC(c3ccccc31)c1ccccc12 | 21.9 µM (active) and inactive
20 | c1ccc2sc(SSN3CCOCC3)nc2c1 | inactive

Row | Compound | Potency
21 | CC(=O)Oc1ccccc1C(=O)Nc1ncc([N+](=O)[O-])s1 | inactive
22 | Cc1cc2nc3c(=O)[nH]c(=O)nc-3n(C[C@H](O)[C@H](O)[C@H](O)CO)c2cc1C | inactive
23 | O=c1oc(=O)c2cc3c(=O)oc(=O)c3cc12 | inactive
24 | O=C1OC2(c3cc(Br)c(O)c(Br)c3Oc3c2cc(Br)c(O)c3Br)c2c(Cl)c(Cl)c(Cl)c(Cl)c21 | inactive
25 | OC1CCCCCCCCCCC1 | inactive
26 | COC(=O)C1=C(C)NC(C)=C(C(=O)OCCN(C)Cc2ccccc2)C1c1cccc([N+](=O)[O-])c1 (stereo unspecified) | 24.4 µM (active)
27 | O=C(COc1ccc(Cl)cc1)N1CCN(Cc2ccc3c(c2)OCO3)CC1 | inactive
28 | O=C1c2cccc(O)c2C(=O)c2c(O)cccc21 | inactive
29 | COc1cc([C@@H]2c3cc4c(cc3[C@H](O)[C@H]3COC(=O)[C@H]23)OCO4)cc(OC)c1OC | inactive
30 | CN(C)CCC=C1c2ccccc2CCc2ccccc21 | 12.3 µM (active) and 15.5 µM (active) and 13.4 µM (active)
31 | O=C(O)c1ccccc1Nc1cccc(C(F)(F)F)c1 | inactive
32 | CC(C)(C)NC(=O)[C@H]1CC[C@H]2[C@@H]3CC[C@H]4NC(=O)C=C[C@]4(C)[C@H]3CC[C@]12C | inactive
33 | Nc1ccc(Nc2ccccc2)cc1 | inactive
34 | C[C@]12CC[C@H]3[C@@H](CCC4=CC(=O)CC[C@@]43C)[C@@H]1CC[C@@H]2C(=O)CO | inactive
35 | Nc1ccccc1N | inactive
36 | S=C(NC1CCCCC1)NC1CCCCC1 | inactive
